# Experimental data from PubChem BioAssay AID1159580 (chemical genetic matrix, 2015).
# About 2,000 (36%) of roughly 5,500 compounds were called active. Roughly 18% stayed inconclusive and do not appear here. Some of the results follow. A number with no mark means an inactive call. Cut-off read from the data, not from the text of the source: active = normalized growth mostly below about 0.91 (no sharp cut-off); inconclusive = no clear call, values can overlap the other calls; inactive = mostly above about 0.92.
# Assay: chemical genetic growth profiling, strain panel (AID 1159580);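 note: tested at 20 µM; growth read once vehicle control cultures reached saturation at 30 °C; 1 = growth at the plate median or of vehicle wells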
# Conditions: growth OD
compound,measurement,setting,value
CCCCOc1ccc(OCCCN2CCOCC2)cc1,normalized growth,"S. cerevisiae deletion strains, locus YJR075W, strain HOC1, stronger effect = lower value",0.806 (active)
same,normalized growth,"S. cerevisiae deletion strains, locus YKL009W, strain mrt4, stronger effect = lower value",1
same,normalized growth,"S. cerevisiae deletion strains, locus YKL068W, stronger effect = lower value",0.998
same,normalized growth,"S. cerevisiae deletion strains, locus YKL085W, strain MDH1 (second series), stronger effect = lower value",0.997
same,normalized growth,"S. cerevisiae deletion strains, locus YKL085W, strain MDH1, stronger effect = lower value",0.997
same,normalized growth,"S. cerevisiae deletion strains, locus YKL160W, strain elf1, stronger effect = lower value",0.914
same,normalized growth,"S. cerevisiae deletion strains, locus YKL190W, strain CNB1, stronger effect = lower value",0.871 (active)
same,normalized growth,"S. cerevisiae deletion strains, locus YKR001C, strain vps1, stronger effect = lower value",0.572 (active)
same,normalized growth,"S. cerevisiae deletion strains, locus YKR026C, strain gcn3, stronger effect = lower value",0.985
same,normalized growth,"S. cerevisiae deletion strains, locus YKR091W, strain srl3, stronger effect = lower value",0.992
same,normalized growth,"S. cerevisiae deletion strains, locus YLL001W, strain dnm1, stronger effect = lower value",0.944
same,normalized growth,"S. cerevisiae deletion strains, locus YLL026W, stronger effect = lower value",0.98
same,normalized growth,"S. cerevisiae deletion strains, locus YLL041C, strain sdh2, stronger effect = lower value",0.958
same,normalized growth,"S. cerevisiae deletion strains, locus YLR027C, strain aat2, stronger effect = lower value",0.977
same,normalized growth,"S. cerevisiae deletion strains, locus YLR039C, strain RIC1, stronger effect = lower value",1.22
same,normalized growth,"S. cerevisiae deletion strains, locus YLR058C, strain SHM2, stronger effect = lower value",0.908
same,normalized growth,"S. cerevisiae deletion strains, locus YLR102C, strain apc9, stronger effect = lower value",0.989
same,normalized growth,"S. cerevisiae deletion strains, locus YLR113W, strain HOG1, stronger effect = lower value",1.03
same,normalized growth,"S. cerevisiae deletion strains, locus YLR221C, strain rsa3, stronger effect = lower value",0.919
same,normalized growth,"S. cerevisiae deletion strains, locus YLR258W, strain gsy2, stronger effect = lower value",0.946
same,normalized growth,"S. cerevisiae deletion strains, locus YLR262C, strain YPT6 (second series), stronger effect = lower value",0.771 (active)
same,normalized growth,"S. cerevisiae deletion strains, locus YLR262C, strain YPT6, stronger effect = lower value",1.16
same,normalized growth,"S. cerevisiae deletion strains, locus YLR268W, strain sec22, stronger effect = lower value",0.873 (active)
same,normalized growth,"S. cerevisiae deletion strains, locus YLR320W, strain mms22, stronger effect = lower value",0.609 (active)
same,normalized growth,"S. cerevisiae deletion strains, locus YLR330W, strain CHS5, stronger effect = lower value",0.969
same,normalized growth,"S. cerevisiae deletion strains, locus YLR342W, strain FKS1 (second series), stronger effect = lower value",0.87
same,normalized growth,"S. cerevisiae deletion strains, locus YLR342W, strain FKS1, stronger effect = lower value",0.985
same,normalized growth,"S. cerevisiae deletion strains, locus YLR357W, strain rsc2, stronger effect = lower value",1.08
same,normalized growth,"S. cerevisiae deletion strains, locus YLR370C, strain arc18, stronger effect = lower value",0.986
same,normalized growth,"S. cerevisiae deletion strains, locus YLR371W, strain rom2, stronger effect = lower value",0.965
same,normalized growth,"S. cerevisiae deletion strains, locus YLR384C, strain iki3, stronger effect = lower value",0.934
same,normalized growth,"S. cerevisiae deletion strains, locus YLR418C, strain cdc73, stronger effect = lower value",0.736 (active)
same,normalized growth,"S. cerevisiae deletion strains, locus YML016C, strain PPZ1, stronger effect = lower value",0.985
same,normalized growth,"S. cerevisiae deletion strains, locus YML032C, strain rad52, stronger effect = lower value",0.848 (active)
same,normalized growth,"S. cerevisiae deletion strains, locus YML120C, strain ndi1, stronger effect = lower value",1.01
same,normalized growth,"S. cerevisiae deletion strains, locus YML124C, strain tub3, stronger effect = lower value",0.997
same,normalized growth,"S. cerevisiae deletion strains, locus YMR058W, strain fet3, stronger effect = lower value",0.927
same,normalized growth,"S. cerevisiae deletion strains, locus YMR078C, strain ctf18, stronger effect = lower value",0.975
same,normalized growth,"S. cerevisiae deletion strains, locus YMR125W, strain sto1, stronger effect = lower value",0.973
same,normalized growth,"S. cerevisiae deletion strains, locus YMR129W, stronger effect = lower value",1
same,normalized growth,"S. cerevisiae deletion strains, locus YMR205C, strain PFK2, stronger effect = lower value",0.897
same,normalized growth,"S. cerevisiae deletion strains, locus YMR223W, strain ubp8, stronger effect = lower value",0.88 (active)
same,normalized growth,"S. cerevisiae deletion strains, locus YMR231W, strain pep5, stronger effect = lower value",0.967
same,normalized growth,"S. cerevisiae deletion strains, locus YMR263W, strain SAP30, stronger effect = lower value",0.946
same,normalized growth,"S. cerevisiae deletion strains, locus YMR307W, strain GAS1, stronger effect = lower value",1
same,normalized growth,"S. cerevisiae deletion strains, locus YNL067W, strain RPL9B, stronger effect = lower value",0.829 (active)
same,normalized growth,"S. cerevisiae deletion strains, locus YNL071W, strain lat1, stronger effect = lower value",0.663 (active)
same,normalized growth,"S. cerevisiae deletion strains, locus YNL128W, strain TEP1, stronger effect = lower value",0.986
same,normalized growth,"S. cerevisiae deletion strains, locus YNL153C, strain GIM3, stronger effect = lower value",0.903
same,normalized growth,"S. cerevisiae deletion strains, locus YNL183C, strain NPR1, stronger effect = lower value",0.917
same,normalized growth,"S. cerevisiae deletion strains, locus YNL209W, strain ssb2, stronger effect = lower value",0.965
same,normalized growth,"S. cerevisiae deletion strains, locus YNL233W, strain BNI4, stronger effect = lower value",0.767 (active)
same,normalized growth,"S. cerevisiae deletion strains, locus YNL248C, strain rpa49, stronger effect = lower value",0.769 (active)
same,normalized growth,"S. cerevisiae deletion strains, locus YNL250W, strain rad50, stronger effect = lower value",0.963
same,normalized growth,"S. cerevisiae deletion strains, locus YNL271C, strain bni1, stronger effect = lower value",0.966
same,normalized growth,"S. cerevisiae deletion strains, locus YNL298W, strain CLA4, stronger effect = lower value",0.975
same,normalized growth,"S. cerevisiae deletion strains, locus YNL307C, strain MCK1, stronger effect = lower value",0.649 (active)
same,normalized growth,"S. cerevisiae deletion strains, locus YNL322C, strain KRE1 (second series), stronger effect = lower value",1.02
same,normalized growth,"S. cerevisiae deletion strains, locus YNL322C, strain KRE1, stronger effect = lower value",0.977
same,normalized growth,"S. cerevisiae deletion strains, locus YNR049C, strain mso1, stronger effect = lower value",0.978
same,normalized growth,"S. cerevisiae deletion strains, locus YNR052C, strain pop2, stronger effect = lower value",0.83 (active)
same,normalized growth,"S. cerevisiae deletion strains, locus YOL006C, strain TOP1, stronger effect = lower value",0.239 (active)
same,normalized growth,"S. cerevisiae deletion strains, locus YOL012C, strain htz1",1.06
same,normalized growth,"S. cerevisiae deletion strains, locus YOL147C, strain pex11, stronger effect = lower value",0.962
same,normalized growth,"S. cerevisiae deletion strains, locus YOR001W, strain rrp6, stronger effect = lower value",0.8 (active)
same,normalized growth,"S. cerevisiae deletion strains, locus YOR061W, strain CKA2, stronger effect = lower value",0.987
same,normalized growth,"S. cerevisiae deletion strains, locus YOR069W, strain VPS5, stronger effect = lower value",0.995
same,normalized growth,"S. cerevisiae deletion strains, locus YOR070C, strain gyp1, stronger effect = lower value",0.632 (active)
same,normalized growth,"S. cerevisiae deletion strains, locus YOR080W, strain dia2, stronger effect = lower value",0.985
same,normalized growth,"S. cerevisiae deletion strains, locus YOR083W, strain WHI5, stronger effect = lower value",0.931
same,normalized growth,"S. cerevisiae deletion strains, locus YOR106W, strain vam3, stronger effect = lower value",0.875
same,normalized growth,"S. cerevisiae deletion strains, locus YOR136W, strain idh2, stronger effect = lower value",0.962
same,normalized growth,"S. cerevisiae deletion strains, locus YOR144C, strain elg1, stronger effect = lower value",0.994
same,normalized growth,"S. cerevisiae deletion strains, locus YOR184W, strain ser1, stronger effect = lower value",0.742 (active)
same,normalized growth,"S. cerevisiae deletion strains, locus YOR231W, strain MKK1, stronger effect = lower value",0.984
same,normalized growth,"S. cerevisiae deletion strains, locus YOR265W, strain rbl2, stronger effect = lower value",0.967
same,normalized growth,"S. cerevisiae deletion strains, locus YOR270C, strain vph1, stronger effect = lower value",0.41 (active)
same,normalized growth,"S. cerevisiae deletion strains, locus YOR290C, strain snf2, stronger effect = lower value",0.917
same,normalized growth,"S. cerevisiae deletion strains, locus YOR316C, strain cot1, stronger effect = lower value",0.99
same,normalized growth,"S. cerevisiae deletion strains, locus YPL051W, strain arl3, stronger effect = lower value",0.873 (active)
same,normalized growth,"S. cerevisiae deletion strains, locus YPL055C, strain LGE1, stronger effect = lower value",0.857
same,normalized growth,"S. cerevisiae deletion strains, locus YPL078C, strain atp4, stronger effect = lower value",0.941
same,normalized growth,"S. cerevisiae deletion strains, locus YPL106C, strain sse1, stronger effect = lower value",1.09
same,normalized growth,"S. cerevisiae deletion strains, locus YPL240C, strain hsp82, stronger effect = lower value",0.982
same,normalized growth,"S. cerevisiae deletion strains, locus YPL241C, strain CIN2, stronger effect = lower value",0.992
same,normalized growth,"S. cerevisiae deletion strains, locus YPL256C, strain CLN2, stronger effect = lower value",1.02
same,normalized growth,"S. cerevisiae deletion strains, locus YPR119W, strain clb2, stronger effect = lower value",1.01
same,normalized growth,"S. cerevisiae deletion strains, locus YPR141C, strain kar3, stronger effect = lower value",0.984
same,normalized growth,"S. cerevisiae deletion strains, locus YPR163C, strain tif3, stronger effect = lower value",0.765 (active)
same,normalized growth,"S. cerevisiae deletion strains, locus YPR167C, strain met16, stronger effect = lower value",0.977
same,normalized growth,"S. cerevisiae deletion strains, strain wtn01, stronger effect = lower value",0.856 (active)
same,normalized growth,"S. cerevisiae strains, strain wild type, stronger effect = lower value",0.895 (active)
